According to PubChem BioAssay (NCATS):
Records with an inconclusive call do not appear. Calls of active or inactive are those of the source. Unless noted, calls come from the whole dose curve; as a rule, active = well fitted curve in either direction with a large enough effect (not every such curve was filed as active); inconclusive = small, poorly fitted or top-dose-only effect, or another doubt; inactive = flat fitted curve, though single readings scatter.

Key:
[1] = molecular target: Lysosomal acid glucosylceramidase (Homo sapiens) (UniProt P04062); assay: Glucocerebrosidase-p2 (AID 348; in the data active = potency below about 10 µM; note: potency is the fitted concentration of half-maximal effect); conditions: purified GBA, blue fluorogenic substrate, 40 min
Outline: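 Compounds titrated from 0.6 nM upwards against 0.2 nM enzyme in pH 5.9 citric acid/KH2PO4, taurocholate, tween-20; blue fluorogenic substrate 80 uM, 40 min room temperature, stopped and read Ex 365/Em 440 for AC50.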

[2] = AP1 Signaling Pathway (AID 357); conditions: ME-180 AP-1-bla reporter, EGF-induced, beta-lactamase ratio, 5 h; at 7.69 µM (top of the series) unless noted;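 note: ME-180 reporter cells stimulated with EGF at its EC50 level; % is set by controls: 0 for no effect and ±100 for the full control effect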
Outline: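 Modulation of EGF-driven AP-1 transcription was assessed with a beta-lactamase reporter in ME-180 cells. Compound and EC50 EGF were co-incubated 5 hours at 37 °C before 2.5-hour CCF4 loading at room temperature and dual-emission reading.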

[3] = molecular target: Cytochrome P450 1A2 (Homo sapiens) (UniProt P05177); assay: p450-cyp1a2 (AID 410; calls by dose curve; note: potency is the fitted concentration of half-maximal effect;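 for activity change, negative = inhibition: -100% = full effect of reference inhibitor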); conditions: recombinant CYP1A2, luciferin-ME demethylation, luminescence; series mostly up to 57 µM
Outline: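 Inhibition was calculated relative to 57 uM furafylline (full inhibition). The reaction used human CYP1A2 at 20nM with Luciferin-ME at its Km, 100uM, driven by an NADPH-regenerating system for 60 min at room temperature.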

[4] = NFAT Signaling Pathway (AID 444); conditions: Jurkat NFAT-bla M1, carbachol, beta-lactamase ratio, 5 h; at 7.69 µM (top of the series) unless noted;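 note: carbachol stimulus at about its EC50 of 1 µM final; % is set by controls: 0 for no effect and ±100 for the full control effect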
Outline: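 Jurkat cells with NFAT-driven β-lactamase reporter and co-expressed M1 receptor, stimulated with carbachol (final 1 uM, ~EC50), compound titration, 5 h at 37 °C. CCF4 loaded 1 h at RT; 460/530 nm ratio gave %activity and AC50.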

[5] = Stat Signaling Pathway (AID 446); conditions: ME-180 SIE beta-lactamase reporter, IL-6 stimulated, 5 h; at 7.69 µM (top of the series) unless noted;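 note: ME-180 cervical cancer cells given 40 pM IL-6 alongside compound; SIE-controlled beta-lactamase reporter measured as 460/530 nm FRET emission ratio; % is set by controls: 0 for no effect and ±100 for the full control effect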
Outline: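 Reporter line: ME-180 cervical carcinoma, SIE-beta-lactamase. Treatment: compound with 40 pM IL-6, 5 hrs, 37 C, in low-serum OPTI-MEM with 10 mM HEPES pH 7.3. Detection: 460/530 nm fluorescence.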

[6] = molecular target: Glucocorticoid receptor (Homo sapiens) (UniProt P04150); assay: GR-EFC Redistribution (AID 451; calls by dose curve; note: potency is the fitted concentration of half-maximal effect); conditions: CHO-K1 GR-EFC translocation, beta-gal luminescence, 2 h
Outline: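 CHO-K1 cells expressing nuclear EA and GR-ED fragments of b-gal; compounds titrated up to 46 uM final, 2 h at 37 C. GR nuclear translocation read as complemented b-gal luminescence after 1 h RT detection.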

[7] = molecular target: Mitogen-activated protein kinase 10 (Mus musculus) (UniProt Q61831); assay: JNK3 AlphaScreen Assay (AID 530); conditions: JNK3 lysate, c-Jun phosphorylation; series mostly up to 57.1 µM;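 note: kinase came from lysate of stimulated human HepG2 cells; signal reports phosphorylation of biotinylated GST-cJun 1-79 at Ser73 with 10 µM ATP; % is set by controls: 0 for no effect and ±100 for the full control effect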
Outline: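 qHTS format: compounds tested as titrations against IL-1beta/TNF-alpha-activated HepG2 lysate JNK3 with biotin-GST-cJun substrate and 10 uM ATP at room temperature. Loss of anti-phospho-cJun AlphaScreen signal indicates inhibition.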

[8] = molecular target: 3',5'-cyclic-AMP phosphodiesterase 4B (Homo sapiens) (UniProt Q07343); assay: qHTS Assay for Inhibitors of PDE-IV (AID 607; active = well fitted activation curve with a large enough effect in the main read-out, with a control signal flat, not every such curve was filed as active; note: % of control where 0% means no effect); conditions: HEK293 ACTOne CNG channel cells, membrane potential fluorescence; series mostly up to 22.9 µM
Outline: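 Cell-based read-out of cAMP via a modified cyclic nucleotide-gated channel and membrane potential dye (535/590 nm) in HEK293 cells expressing PDE4 endogenously. Compounds tested up to 22.9 uM final; 100 uM RO 20-1724 reference.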

[9] = molecular target: Cytochrome P450 3A4 (Homo sapiens) (UniProt P08684); assay: qHTS Assay for Activators of Cytochrome P450 3A4 (AID 885; active = well fitted curve in the direction sought with a large enough effect; an effect the other way counts as inactive or inconclusive; note: nearly all actives have a fitted effect of over 65% in size; note: potency is the fitted concentration of half-maximal effect); conditions: recombinant CYP3A4, Luciferin-PPXE luminescence, 60 min; series mostly up to 57.1 µM
Outline: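 Signal was normalized against complete inhibition by 57 uM ketoconazole. The reaction used 20nM CYP3A4 with 25uM Luciferin-PPXE, 10-min compound preincubation and a 60-min NADPH-supported step at RT.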

[10] = qHTS Assay for Lipid Storage Modulators (AID 1519; calls by dose curve); conditions: Drosophila S3 cells, BODIPY lipid droplet/cell ratio, laser cytometry, cells loaded with oleic acid; for activity change, negative = inhibition: at 57.5 µM (top of the series)
Outline: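 Cells seeded at 5,000 per well were treated with compounds over a concentration series and loaded with oleic acid (400 uM, as added). Lipid droplet fluorescence (488 nm excitation, 500-530 nm channel) was read by laser-scanning cytometry and normalized to 20 uM Triacsin C.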

[11] = Primary qHTS for small molecule stabilizers of the endoplasmic reticulum resident proteome: Secreted ER Calcium Modulated Protein (SERCaMP) assay (AID 1508630; active = well fitted curve in the direction sought with a large enough effect; an effect the other way counts as inactive or inconclusive; note: % is set by controls: 0 for no effect and ±100 for the full control effect); conditions: SH-SY5Y GLuc-SERCaMP (Gaussia luciferase released on ER calcium loss) secretion, thapsigargin, luminescence; series mostly up to 38.4 µM
Outline: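 GLuc-SERCaMP-expressing SH-SY5Y cells, pretreated 16 h with compound, are challenged with thapsigargin to empty ER calcium stores; after 4 h, coelenterazine is added directly to the medium and luminescence is imaged.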

[12] = molecular target: Cytochrome P450 2C19 (Homo sapiens) (UniProt P33261); assay: qHTS Assay for Inhibitors and Substrates of Cytochrome P450 2C19 (AID 899; active = well fitted curve in the direction sought with a large enough effect; an effect the other way counts as inactive or inconclusive; note: nearly all actives have a fitted effect of over 60% in size; note: potency is the fitted concentration of half-maximal effect); conditions: recombinant CYP2C19, luciferin-H EGE luminescence; series mostly up to 57.1 µM
Outline: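 Signal comes from luciferase acting on luciferin released by CYP2C19-mediated hydroxylation of Luciferin-H EGE, 10uM (KM). Assay mix: 5nM enzyme, 50mM KPO4; 60 min at 37C with NADPH regeneration. Data normalized against 57uM ketoconazole.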

[13] = molecular target: Cytochrome P450 2D6 (Homo sapiens) (UniProt P10635); assay: qHTS Assay for Inhibitors and Substrates of Cytochrome P450 2D6 (AID 891; active = well fitted curve in the direction sought with a large enough effect; an effect the other way counts as inactive or inconclusive; note: potency is the fitted concentration of half-maximal effect; nearly all actives have a fitted effect of over 60% in size); conditions: recombinant CYP2D6, luciferin-ME EGE luminescence; series mostly up to 57.1 µM
Outline: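 Human CYP2D6 (5 nM) with 30 uM Luciferin-ME EGE (at Km) in 100 mM KPO4, compound preincubated 10 min, then NADPH regeneration system for 60 min at room temperature. Luciferin read by luminescence; normalized to 1.43 uM quinidine.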

[14] = Confirmation and Secondary Assay for Modulators of Hemoglobin Beta Chain Splicing at IVS2 654 locus (AID 910; active = well fitted curve in the direction sought with a large enough effect; an effect the other way counts as inactive or inconclusive;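 note: HeLa cells stably carrying EGFP split by mutant beta-globin IVS2-654 intron; % of control where 0% means no effect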); conditions: HeLa EGFP-654 splicing reporter, GFP fluorescence, 48 h; series mostly up to 38.3 µM
Outline: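 HeLa cells stably expressing EGFP interrupted by β-globin IVS2-654 intron, seeded overnight in Opti-MEM/2% FCS, then treated 2 days at 37 °C. Restored splicing read as total peak GFP intensity per well by laser scanning cytometry (488 nm excitation, 500–520 nm emission); 500 nM antisense PNA as control.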

[15] = Confirmation and Secondary Assay for Modulators of Hemoglobin Beta Chain Splicing at IVS2 705 locus (AID 930; active = well fitted curve in the direction sought with a large enough effect; an effect the other way counts as inactive or inconclusive;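 note: HeLa cells stably expressing the EGFP-705 splicing reporter; GFP fluorescence per well restored by corrected splicing of the IVS2-705 intron in EGFP; % of control where 0% means no effect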); conditions: HeLa EGFP-705 splicing reporter, GFP fluorescence, 48 h; series mostly up to 38.3 µM
Outline: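 Splice-correction reporter: EGFP cDNA split by beta-globin intron 2 bearing the 705 mutation, stably in HeLa. Compound incubation 2 days, 37C; fluorescent objects 5-250 µm summed per well.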

[16] = measured here: cell count channel max response
[17] = measured here: lipid channel max response

3',5'-cyclic-AMP phosphodiesterase 4B (Homo sapiens), sequence (Q07343 whole entry, looked up): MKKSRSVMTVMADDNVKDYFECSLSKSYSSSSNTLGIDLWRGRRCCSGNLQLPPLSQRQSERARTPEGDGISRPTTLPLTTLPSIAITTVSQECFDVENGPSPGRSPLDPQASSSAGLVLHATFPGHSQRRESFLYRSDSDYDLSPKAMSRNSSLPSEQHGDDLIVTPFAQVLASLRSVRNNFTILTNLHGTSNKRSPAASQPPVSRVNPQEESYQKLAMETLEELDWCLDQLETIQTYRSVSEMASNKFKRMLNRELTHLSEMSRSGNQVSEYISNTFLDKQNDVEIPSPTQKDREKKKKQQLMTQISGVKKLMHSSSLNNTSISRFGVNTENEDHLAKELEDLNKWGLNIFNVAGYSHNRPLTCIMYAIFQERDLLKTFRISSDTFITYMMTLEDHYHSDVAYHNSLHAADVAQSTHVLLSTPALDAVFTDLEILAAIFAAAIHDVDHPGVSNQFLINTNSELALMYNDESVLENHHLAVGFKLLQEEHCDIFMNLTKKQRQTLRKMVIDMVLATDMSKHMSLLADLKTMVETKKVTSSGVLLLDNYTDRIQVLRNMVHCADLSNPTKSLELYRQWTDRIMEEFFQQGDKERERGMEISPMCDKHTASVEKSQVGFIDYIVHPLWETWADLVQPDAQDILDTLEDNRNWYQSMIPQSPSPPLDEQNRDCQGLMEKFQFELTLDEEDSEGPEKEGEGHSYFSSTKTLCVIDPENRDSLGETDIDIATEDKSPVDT
Lysosomal acid glucosylceramidase (Homo sapiens), sequence (P04062 whole entry, looked up): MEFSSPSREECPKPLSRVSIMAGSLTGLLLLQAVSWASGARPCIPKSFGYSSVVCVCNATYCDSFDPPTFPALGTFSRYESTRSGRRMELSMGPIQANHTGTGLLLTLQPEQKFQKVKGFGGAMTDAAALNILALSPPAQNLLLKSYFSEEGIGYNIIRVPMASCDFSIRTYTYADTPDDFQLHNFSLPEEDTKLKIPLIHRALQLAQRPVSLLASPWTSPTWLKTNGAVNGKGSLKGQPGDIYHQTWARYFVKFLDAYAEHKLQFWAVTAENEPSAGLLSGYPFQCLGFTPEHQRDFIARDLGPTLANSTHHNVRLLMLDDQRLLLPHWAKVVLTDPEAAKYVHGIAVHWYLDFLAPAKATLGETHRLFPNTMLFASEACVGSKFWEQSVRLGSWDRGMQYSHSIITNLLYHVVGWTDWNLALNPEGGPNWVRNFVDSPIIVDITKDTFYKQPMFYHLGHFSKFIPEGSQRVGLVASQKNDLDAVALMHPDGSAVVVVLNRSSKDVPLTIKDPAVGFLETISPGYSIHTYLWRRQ
Cytochrome P450 2D6 (Homo sapiens), sequence (P10635 whole entry, looked up): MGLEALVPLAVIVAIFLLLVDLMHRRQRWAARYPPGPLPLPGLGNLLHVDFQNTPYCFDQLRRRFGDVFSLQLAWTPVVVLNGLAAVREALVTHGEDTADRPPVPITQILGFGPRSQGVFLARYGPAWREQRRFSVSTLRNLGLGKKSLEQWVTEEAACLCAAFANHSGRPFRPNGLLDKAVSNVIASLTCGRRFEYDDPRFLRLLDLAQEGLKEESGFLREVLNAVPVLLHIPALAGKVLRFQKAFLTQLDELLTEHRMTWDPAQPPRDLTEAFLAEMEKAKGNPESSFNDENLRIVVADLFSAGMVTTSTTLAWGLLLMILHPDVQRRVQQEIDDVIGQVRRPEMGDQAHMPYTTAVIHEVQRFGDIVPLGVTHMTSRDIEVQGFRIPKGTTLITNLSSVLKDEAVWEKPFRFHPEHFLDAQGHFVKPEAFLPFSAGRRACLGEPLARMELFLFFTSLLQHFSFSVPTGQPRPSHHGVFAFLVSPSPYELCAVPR
Cytochrome P450 1A2 (Homo sapiens), sequence (P05177 whole entry, looked up): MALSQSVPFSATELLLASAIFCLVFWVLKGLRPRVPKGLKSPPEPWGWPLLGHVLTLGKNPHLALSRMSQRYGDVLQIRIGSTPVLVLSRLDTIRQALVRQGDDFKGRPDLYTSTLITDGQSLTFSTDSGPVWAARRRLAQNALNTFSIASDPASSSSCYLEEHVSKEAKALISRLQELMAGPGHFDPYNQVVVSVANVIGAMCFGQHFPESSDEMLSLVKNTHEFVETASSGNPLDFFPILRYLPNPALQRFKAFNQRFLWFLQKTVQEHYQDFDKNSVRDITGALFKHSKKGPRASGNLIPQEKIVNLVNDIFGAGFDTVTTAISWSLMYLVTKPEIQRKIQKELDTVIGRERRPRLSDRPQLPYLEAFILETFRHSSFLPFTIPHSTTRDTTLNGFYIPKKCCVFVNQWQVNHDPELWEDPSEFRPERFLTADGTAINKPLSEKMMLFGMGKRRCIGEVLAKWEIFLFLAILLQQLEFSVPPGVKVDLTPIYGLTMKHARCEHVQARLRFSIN
Glucocorticoid receptor (Homo sapiens), sequence (P04150 whole entry, looked up, the tested form may be a part): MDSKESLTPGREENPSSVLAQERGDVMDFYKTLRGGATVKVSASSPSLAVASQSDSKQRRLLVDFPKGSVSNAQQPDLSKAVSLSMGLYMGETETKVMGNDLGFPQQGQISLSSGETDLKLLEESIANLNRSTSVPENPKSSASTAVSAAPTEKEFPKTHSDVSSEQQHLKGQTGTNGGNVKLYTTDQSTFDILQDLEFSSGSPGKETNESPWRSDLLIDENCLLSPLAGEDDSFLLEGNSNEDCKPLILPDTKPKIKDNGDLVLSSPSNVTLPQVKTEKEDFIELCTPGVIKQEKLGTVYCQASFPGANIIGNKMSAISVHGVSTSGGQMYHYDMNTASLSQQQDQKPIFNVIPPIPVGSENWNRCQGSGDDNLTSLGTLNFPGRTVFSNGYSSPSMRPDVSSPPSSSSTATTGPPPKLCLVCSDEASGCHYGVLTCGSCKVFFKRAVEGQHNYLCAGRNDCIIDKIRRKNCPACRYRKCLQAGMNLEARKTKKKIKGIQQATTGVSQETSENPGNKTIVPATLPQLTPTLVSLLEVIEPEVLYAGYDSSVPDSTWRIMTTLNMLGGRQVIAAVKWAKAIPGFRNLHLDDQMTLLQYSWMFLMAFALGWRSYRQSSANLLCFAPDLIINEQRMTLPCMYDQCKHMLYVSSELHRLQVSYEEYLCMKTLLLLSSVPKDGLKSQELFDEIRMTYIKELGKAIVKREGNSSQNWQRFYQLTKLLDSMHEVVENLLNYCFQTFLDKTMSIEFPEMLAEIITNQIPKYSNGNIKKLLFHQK
Cytochrome P450 2C19 (Homo sapiens), sequence (P33261 whole entry, looked up): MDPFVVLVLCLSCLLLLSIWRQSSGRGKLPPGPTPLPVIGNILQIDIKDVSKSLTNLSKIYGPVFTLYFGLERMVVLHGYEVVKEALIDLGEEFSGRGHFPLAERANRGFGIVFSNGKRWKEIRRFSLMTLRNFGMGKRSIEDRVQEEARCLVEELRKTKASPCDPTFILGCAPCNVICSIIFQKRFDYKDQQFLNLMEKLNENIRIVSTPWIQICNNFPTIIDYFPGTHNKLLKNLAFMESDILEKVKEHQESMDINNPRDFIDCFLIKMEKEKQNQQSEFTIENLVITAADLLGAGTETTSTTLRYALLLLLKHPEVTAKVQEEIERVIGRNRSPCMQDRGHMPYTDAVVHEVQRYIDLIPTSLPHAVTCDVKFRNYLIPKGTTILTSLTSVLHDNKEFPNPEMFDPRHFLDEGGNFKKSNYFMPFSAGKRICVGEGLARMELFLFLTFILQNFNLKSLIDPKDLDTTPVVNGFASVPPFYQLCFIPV
Cytochrome P450 3A4 (Homo sapiens), sequence (P08684 whole entry, looked up): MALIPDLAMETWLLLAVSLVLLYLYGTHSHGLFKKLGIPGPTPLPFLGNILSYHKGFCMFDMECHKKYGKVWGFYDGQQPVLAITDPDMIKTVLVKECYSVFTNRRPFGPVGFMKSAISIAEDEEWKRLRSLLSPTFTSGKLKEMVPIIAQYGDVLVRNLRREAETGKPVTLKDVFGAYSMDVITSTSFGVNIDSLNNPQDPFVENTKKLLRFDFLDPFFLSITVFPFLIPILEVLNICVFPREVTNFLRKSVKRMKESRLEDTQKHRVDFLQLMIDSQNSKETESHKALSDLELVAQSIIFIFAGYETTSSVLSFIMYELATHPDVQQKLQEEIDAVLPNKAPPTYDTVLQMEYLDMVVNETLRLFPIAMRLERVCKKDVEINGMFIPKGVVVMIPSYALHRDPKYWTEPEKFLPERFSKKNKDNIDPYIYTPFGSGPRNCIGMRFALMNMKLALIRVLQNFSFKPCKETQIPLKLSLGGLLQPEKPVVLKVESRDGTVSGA

CS(=O)(=O)N1CCC2(CC1)CN(C(=O)Nc1cccc(C#N)c1)C2
4.56%: max response [10, 16]
8.61%: max response [10, 17]
inactive: Potency [1] > 11.4 µM | activity change, negative = inhibition [2] -6.48% | Potency [3] | activity change, negative = inhibition [4] 14.4% | activity, negative = inhibition [5] -5.8% | Potency [6] > 46 µM | outcome [7] | Potency [8] | Potency [9] | activity change, negative = inhibition [10] 1.36% | Potency [11]

COC(=O)N1CCC2(CCCN(c3ccc(-c4ccccc4)cc3)C2)CC1
active: Potency [3] 20 µM
11%: max response [10, 16]
inactive: Potency [1] > 11.4 µM | activity change, negative = inhibition [2] -0.311% | activity change, negative = inhibition [4] -18.6% | activity, negative = inhibition [5] 3.59% | Potency [6] > 46 µM | outcome [7] | Potency [8] | Potency [9] | activity change, negative = inhibition [10] -29.2% | Potency [11]
-21.4%: max response [10, 17]

O=C(Nc1ccccc1)N1CCCC2(CCN(C(=O)c3ccco3)CC2)C1
20.3%: max response [10, 17]
active: Potency [3] 20 µM
inactive: Potency [1] > 11.4 µM | activity change, negative = inhibition [2] -8.89% | activity change, negative = inhibition [4] -7.1% | activity, negative = inhibition [5] -4.1% | Potency [6] > 46 µM | outcome [7] | Potency [8] | Potency [9] | activity change, negative = inhibition [10] 4.55% | Potency [11]
12%: max response [10, 16]

Cn1cccc1C(=O)N1CCC[C@@]2(CCN(c3ccncc3)C2)C1
-3.32%: max response [10, 16]
active: Potency [3] 12.6 µM | Potency [12] 6.31 µM
inactive: Potency [1] > 11.4 µM | activity change, negative = inhibition [2] -2.65% | activity change, negative = inhibition [4] -12.6% | activity, negative = inhibition [5] 7.16% | Potency [6] > 46 µM | outcome [7] | Potency [8] | Potency [9] | activity change, negative = inhibition [10] -3.31% | Potency [11]
-4.8%: max response [10, 17]

O=C(c1ccco1)N1CCC[C@@]2(CCN(Cc3ccccc3)C2)C1
-0.541%: max response [10, 16]
active: Potency [13] 2 µM
inactive: Potency [1] > 11.4 µM | activity change, negative = inhibition [2] -5.26% | Potency [3] | activity change, negative = inhibition [4] -3.82% | activity, negative = inhibition [5] -7.43% | Potency [6] > 46 µM | outcome [7] | Potency [8] | Potency [9] | activity change, negative = inhibition [10] 2.21% | Potency [11]
7.17%: max response [10, 17]

O=C(Oc1ccccc1)N1CCC[C@@]2(CCN(c3ncccn3)C2)C1
8.9%: max response [10, 16]
active: Potency [3] 12.6 µM | Potency [12] 2.51 µM
17.1%: max response [10, 17]
inactive: Potency [1] > 11.4 µM | activity change, negative = inhibition [2] 2.93% | activity change, negative = inhibition [4] -0.482% | activity, negative = inhibition [5] 9% | Potency [6] > 46 µM | outcome [7] | Potency [8] | Potency [9] | activity change, negative = inhibition [10] 4.5% | Potency [11]

CC(C)NC(=O)N1CC2(CCN(C(=O)c3ccncc3)CC2)C1
15.6%: max response [10, 17]
inactive: Potency [1] > 11.4 µM | activity change, negative = inhibition [2] 13% | Potency [3] | activity change, negative = inhibition [4] 10.6% | activity, negative = inhibition [5] 7.63% | Potency [6] > 46 µM | outcome [7] | Potency [8] | Potency [9] | activity change, negative = inhibition [10] -0.244% | Potency [11]
11.6%: max response [10, 16]

CC(=O)N1CCC2(CCCN(C(=O)Nc3cccc(F)c3)C2)CC1
-12.4%: max response [10, 16]
inactive: Potency [1] > 11.4 µM | activity change, negative = inhibition [2] -2.22% | Potency [3] | activity change, negative = inhibition [4] 13.9% | activity, negative = inhibition [5] -6.7% | Potency [6] > 46 µM | outcome [7] | Potency [8] | Potency [9] | activity change, negative = inhibition [10] -0.823% | Potency [11]
-13.5%: max response [10, 17]

O=C(c1cnccn1)N1CCC2(CC1)CCN(C(c1ccccc1)c1ccccc1)CC2
5.2%: max response [10, 17]
1.55%: max response [10, 16]
inactive: Potency [1] > 11.4 µM | activity change, negative = inhibition [2] 8.38% | activity change, negative = inhibition [4] -20.1% | activity, negative = inhibition [5] 6.95% | Potency [6] > 46 µM | outcome [7] | Potency [8] | activity change, negative = inhibition [10] 1.71% | Potency [11]
active: Potency [3] 10 µM | Potency [9] 3.16 µM | Potency [13] 3.98 µM

N#Cc1cccc(NC(=O)N2CC[C@@]3(CCCN(C(=O)c4ccncc4)C3)C2)c1
21.1%: max response [10, 17]
inactive: Potency [1] > 11.4 µM | activity change, negative = inhibition [2] -19.8% | Potency [3] | activity change, negative = inhibition [4] 1.61% | activity, negative = inhibition [5] 4.09% | Potency [6] > 46 µM | outcome [7] | Potency [8] | Potency [9] | activity change, negative = inhibition [10] 1.67% | Potency [11]
17.2%: max response [10, 16]

COc1ccc(NC(=O)N2CCCC3(CCNCC3)C2)cc1
inactive: Potency [1] > 11.4 µM | activity change, negative = inhibition [2] -1.83% | Potency [3] | activity change, negative = inhibition [4] 1.68% | activity, negative = inhibition [5] 5.73% | Potency [6] > 46 µM | outcome [7] | Potency [8] | Potency [9] | Potency [12] | activity change, negative = inhibition [10] 4.28% | Potency [11]
-5.9%: max response [10, 16]
0.941%: max response [10, 17]

COc1cccc(-c2nccc(-n3ccnc3)n2)c1
13.1%: max response [10, 17]
active: Potency [3] 0.0316 µM | Potency [13] 7.94 µM | Potency [12] 2.51 µM
inactive: Potency [1] > 11.4 µM | activity change, negative = inhibition [2] 9.38% | activity change, negative = inhibition [4] 14% | activity, negative = inhibition [5] -0.599% | Potency [6] > 46 µM | outcome [7] | Potency [8] | Potency [9] | outcome [14] | outcome [15] | activity change, negative = inhibition [10] 4.69% | Potency [11]
4.96%: max response [10, 16]
